# Laboratory results as given in PubChem BioAssay.
# Activity calls are given as the source filed them.
# Experiments:
# [1] = A549 cell viability effects, profiling panel, calcein-AM fluorescence, 48 h, basal (AID 1162); details: higher = more signal
# [2] = adipocyte viability effects, profiling panel, cell-based, 3T3-L1 adipocytes, calcein-AM fluorescence, 48 h, basal (AID 1163); details: 3T3-L1 adipocytes viability, higher = more signal
# [3] = HepG2 cell viability effects, profiling panel, calcein-AM fluorescence, 48 h, basal (AID 1164); details: higher = more signal
# [4] = MM1S cell viability effects, profiling panel, calcein-AM fluorescence, 48 h, basal (AID 1165); details: higher = more signal;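 also: viability of MM1S multiple myeloma cells under basal unstimulated conditions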
# [5] = basal RPMI8226 viability, no added stimulus, profiling panel, cell-based, calcein-AM fluorescence, 48 h, PK04 Diversity Set (AID 1166); details: RPMI8226 myeloma viability, higher = more signal;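 also: cells grown under basal conditions without added stimulus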
# [6] = basal HepG2 mitochondrial membrane potential changes, profiling panel, cell-based, JC-1 fluorescence, 24 h, 100 nL compound (AID 1167); details: higher = more signal
# [7] = basal 3T3-L1 adipocyte mitochondrial potential changes, profiling panel, cell-based, JC-1 fluorescence, 3T3-L1 adipocytes, 24 h, 100 nL compound (AID 1168); details: JC-1 mitochondrial fluorescence, higher = more signal, called active from +8 up or from −8 down
# [8] = basal RPMI8226 mitochondrial membrane potential changes, profiling panel, cell-based, JC-1 fluorescence, 24 h, 100 nL compound (AID 1169); details: RPMI8226 myeloma, JC-1 mitochondrial potential fluorescence, higher = more signal
# [9] = basal MM1S mitochondrial membrane potential changes, profiling panel, cell-based, JC-1 fluorescence, 24 h, 100 nL compound (AID 1170); details: higher = more signal
# [10] = A549 lung cancer cell viability effects, profiling panel, resazurin fluorescence, 24 h, PK04 Diversity Set (AID 1171); details: higher = more signal, called active from +8 up or from −8 down
# Also: test concentration not given here.
SMILES,z-score [1],z-score [2],z-score [3],z-score [4],z-score [5],z-score [6],z-score [7],z-score [8],z-score [9],z-score [10]
COC(=O)C(CC#Cc1ccc2c(c1)[C@]1(C(=O)N2)[C@H](C(=O)N2CCc3cc(OC)c(OC)cc3C2)[C@H]2C(=O)O[C@H](c3ccccc3)[C@H](c3ccccc3)N2[C@@H]1c1ccccc1OCCO)C(=O)OC,-0.179,-0.665,0.43,-0.151,0.546,-0.0236,0.968 (inactive),-0.839,-1.42,-0.694 (inactive)
CC(C)N1C(=O)C[C@@](C(=O)NCCN2CCOCC2)(c2ccc([N+](=O)[O-])cc2)[C@H]1c1ccc(CO)cc1,-0.827,-0.641,-0.235,-0.617,0.0859,0.0432,-0.279 (inactive),-0.95,-0.672,1.05 (inactive)
CC(C)(C)N1CC=CC23O[C@@H]4C=CCOC(=O)[C@@H]4[C@H]2C(=O)N(CCO)[C@@H]3C1=O (stereo not given in full),-0.247,-0.229,-0.112,0.0476,-0.46,-0.731,0.316 (inactive),0.0281,-0.537,-0.465 (inactive)
Cc1ccc(S[C@]2(C(=O)NC3CC3)CC(=O)N(C(C)C)[C@@H]2c2ccc(CO)cc2I)cc1,1.22,1.07,-0.722,-2.31,-2.82,2.11,-0.578 (inactive),-0.114,-2.21,0.954 (inactive)
CCOC(=O)C1=C[C@@H](C(C)(C)C)N(S(=O)(=O)c2ccc(C)cc2)[C@H]1c1ccc(C#N)cc1,-0.368,-0.316,-1.12,-2.79,-2.17,1.63,-0.398 (inactive),-0.372,-0.555,1.69 (inactive)
CCOC(=O)c1cn(C[C@H](Cc2ccccc2)NC(=O)N[C@H](CO)CCc2oc(C(C)=O)c(C(=O)OC)c2C(=O)OC)nn1,-0.462,1.16,0.0702,-0.0594,-1.88,-1,0.871 (inactive),-0.44,-0.0478,-0.636 (inactive)
C=C(C)[C@@H]1CC=C(C(O)C2C=CC3C(=O)N(c4ccccc4)C(=O)C3N2Nc2ccc([N+](=O)[O-])cc2)CC1 (stereo not given in full),0.485,0.153,0.736,-0.807,-0.493,-0.307,-2.47 (inactive),-0.507,0.451,-0.963 (inactive)
C[N+](C)(C)CCCC[C@@H]1NC(=O)[C@@H]2C[C@H](C(=O)NCc3ccc(F)cc3)[C@H](c3ccc(O)cc3)N2C1=O,0.993,-0.335,0.698,0.481,-0.114,1.62,-0.41 (inactive),-0.0248,-0.524,-0.0894 (inactive)
O=C1O[C@H](c2ccccc2)[C@H](c2ccccc2)N2[C@H]1[C@@H](C(=O)O)[C@]1(C(=O)Nc3ccc(C#CCCO)cc31)[C@H]2c1ccc(OCCO)cc1,0.616,1,0.461,-0.963,0.926,-0.76,-0.138 (inactive),0.489,0.492,0.367 (inactive)
CC(C)=CCCC(C)=CC(O)C1C=CC2C(=O)NC(=O)C2N1Nc1ccc(Cl)cc1Cl (stereo not given),-0.483,-0.0042,-1.62,-3.76,-4.11,-3.49,-0.947 (inactive),-0.238,-0.506,-0.577 (inactive)
O=C1C2C=CC(C(O)C3CCCCC3)N(n3cnnc3)C2C(=O)N1Cc1ccccc1 (stereo not given),-0.916,0.379,-0.611,-0.453,-0.441,-0.37,-2.27 (inactive),-0.0098,-1.04,0.714 (inactive)
COC(=O)[C@@]1(Cc2ccccc2)[C@H]2c3cc(C(=O)N(C)C)n(CCSC(=N)N)c3C[C@H]2CN1C(=O)c1ccccc1,-0.944,0.451,-1.11,-0.948,-1.07,0.121,-1.1 (inactive),-0.889,-0.656,-0.541 (inactive)
C=CCC(OC(C)=O)[C@@H]1[C@@H](N(Cc2ccc(-c3cccc(C(F)(F)F)c3)o2)C(=O)Cc2ccc(F)cc2)c2cc(OCCCO)ccc2N1C(=O)Cc1ccc2ccccc2c1 (stereo not given in full),-0.92,1.1,-0.0416,-1.7,-0.261,1.8,0.978 (inactive),-0.0117,0.0602,0.623 (inactive)
C=CCOC(=O)[C@@H]1[C@H]2C(=O)O[C@H](c3ccccc3)[C@H](c3ccccc3)N2[C@H](c2ccc(OCCOC(=O)[C@H]3C[C@H]4C(=O)N[C@@H](CCCCN(C)C)C(=O)N4[C@H]3c3ccc(O)cc3)cc2)[C@@]12C(=O)Nc1ccc(I)cc12,-0.191,-0.357,0.278,-0.644,-1.11,0.309,1.33 (inactive),-0.35,-0.933,0.923 (inactive)
COc1ccc([Si](C)(C)[C@H]2[C@H](CC(=O)N3Cc4ccccc4C[C@H]3CO)O[C@@]3(C(=O)N(C)c4c(Br)cc(C)cc43)[C@@H]2C)cc1,-2.66,0.231,-4.66,-2.71,-4.36,-2.2,0.0243 (inactive),-1.12,-2.31,-2.92 (inactive)
COc1ccc(C(O)C2C=CC3C(=O)N(C)C(=O)C3N2N(c2ccccc2)c2ccccc2)cc1 (stereo not given),-0.738,-0.863,0.132,0.513,-0.556,-0.93,-1.3 (inactive),-0.544,-0.426,-0.691 (inactive)
COc1cc(C(O)C2C=CC3C(=O)N(c4ccccc4)C(=O)C3N2Nc2ccccc2F)cc(OC)c1OC (stereo not given),0.0221,-0.603,-0.162,-1.76,-1.63,-1.15,-1.01 (inactive),0.446,0.142,-0.28 (inactive)
COc1ccc([Si](C)(C)[C@H]2[C@H](CC(=O)N3CCC[C@H]3CO)O[C@@]3(C(=O)N(Cc4ccc(N5CCCCC5=O)cc4)c4ccccc43)[C@@H]2C)cc1,-0.288,0.954,-0.531,-1.74,-3.5,3.5,-0.774 (inactive),-1.02,-0.184,-0.421 (inactive)
[N-]=[N+]=Nc1ccccc1[C@H]1OC(c2ccc(OCCCO)cc2)=N[C@@]1(Cc1ccccc1)C(=O)NCC(O)CO (stereo not given in full),-0.761,0.405,-0.629,-1.5,-2.2,0.854,0.291 (inactive),-0.925,-1,-0.949 (inactive)
C[C@@H]1ON(c2ccc(I)cc2)[C@H](c2cccc(NC(=O)OCC3c4ccccc4-c4ccccc43)c2)[C@H]1C(=O)N1C(=O)OC[C@H]1Cc1ccccc1,1.25,0.575,0.671,-0.749,-0.326,-0.194,1.54 (inactive),-1.19,1.78,0.623 (inactive)
COC(=O)[C@@]1(Cc2ccc(OC)cc2)[C@H]2c3cc(C(=O)N4CCCC4)n(Cc4c(CO)[nH]cc(C)c4=O)c3C[C@H]2CN1C(=O)c1ccccc1,-0.37,0.454,0.375,-0.206,0.501,2.94,0.926 (inactive),0.166,-1.19,0.582 (inactive)
CCCCC(O)C1C=CC2C(=O)N(c3ccccc3)C(=O)C2N1Nc1ccccc1 (stereo not given),0.645,-1.91,-0.371,0.225,-0.374,-1.43,0.466 (inactive),-0.241,0.0498,0.134 (inactive)
CC(C)C(=C=CC[C@H](O)c1ccccc1OCCO)C[C@H](O)c1cc(Cl)cc(Cl)c1O,0.884,0.271,0.601,-3.42,-3.2,-1.1,0.427 (inactive),-0.788,-1.07,-0.0216 (inactive)
COC(=O)[C@@]1(Cc2ccc(OC)cc2)[C@H]2c3cc(C(=O)N4CCCC4)n(Cc4ccc(Cl)c(C(F)(F)F)c4)c3C[C@H]2CN1C(=O)c1ccccc1,-0.305,0.134,0.931,-0.963,-0.741,2.07,0.15 (inactive),-0.671,-1.63,-0.134 (inactive)
COCCCNC(=O)[C@@]1(CCS(=O)(=O)c2ccccc2)COC(c2ccc(OCCCO)cc2)=N1,-0.222,1.11,-0.771,-0.181,-0.49,-0.903,-0.736 (inactive),-0.249,-0.0725,-0.468 (inactive)
O=C1c2ccccc2[C@@]2(Cc3ccccc3N(Cc3ccccc3)C2=O)[C@H](c2ccc(CO)cc2)N1Cc1ccccc1Cl,-0.334,0.331,-0.826,-0.411,0.139,1.1,-0.407 (inactive),-0.972,-0.316,-0.166 (inactive)
COC(=O)[C@@]1(Cc2ccc(OC)cc2)[C@H]2c3cc(C(=O)N(C)C)[nH]c3C[C@H]2CN1C(=O)c1ccccc1,-0.974,-0.539,0.683,0.945,0.184,1.46,-0.372 (inactive),-0.582,-0.488,0.145 (inactive)
COCCOC(=O)N1C(=O)[C@@]2(c3cc(C#CCCO)ccc31)[C@H](c1ccc(OCCO)cc1)N1[C@H](c3ccccc3)[C@H](c3ccccc3)OC(=O)[C@H]1[C@@H]2C(=O)N1CCCCCCC1,0.139,0.005,-0.584,-0.993,-1.03,-0.437,-2.09 (inactive),0.309,-0.958,-0.232 (inactive)
O=C(NCCN1CCOCC1)[C@@H]1c2ccccc2C(=O)N(Cc2ccccc2C(F)(F)F)[C@H]1c1ccc(CO)cc1,1.9,0.783,0.893,0.561,-0.588,2.59,-0.0687 (inactive),-0.335,-0.109,1.94 (inactive)
